Results on 110 compounds are retold here after PubChem BioAssay AID588790 (National Center for Advancing Translational Sciences (NCATS), 2011).

Molecules are shown by their SMILES. About 85 (7%) of roughly 1,200 compounds were called active. Calls come from the whole dose curve. The entries come from a sample that favours actives as a whole. A call without a number means that no potency is given here.
Potency is the fitted concentration of half-maximal effect.

The target of this experiment is Beta-2 adrenergic receptor (Homo sapiens) (UniProt P07550). The experiment is described as follows: qHTS assay of beta-arrestin-biased ligands of beta2-adrenergic receptor: Hit Validation with GloSensor. The settings on record: W9-Glo22F cells, GloSensor cAMP luminescence, beta2AR agonism; activation: at 46.1 µM (top of the series). Summed up: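 Luminescence measured 10 min after GloSensor reagent addition at room temperature. Preceded by compound pinning onto W9-Glo22F cells that had been cultured overnight at 37 deg C under 5% CO2.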
Chain of Beta-2 adrenergic receptor (Homo sapiens) (P07550 whole entry, looked up): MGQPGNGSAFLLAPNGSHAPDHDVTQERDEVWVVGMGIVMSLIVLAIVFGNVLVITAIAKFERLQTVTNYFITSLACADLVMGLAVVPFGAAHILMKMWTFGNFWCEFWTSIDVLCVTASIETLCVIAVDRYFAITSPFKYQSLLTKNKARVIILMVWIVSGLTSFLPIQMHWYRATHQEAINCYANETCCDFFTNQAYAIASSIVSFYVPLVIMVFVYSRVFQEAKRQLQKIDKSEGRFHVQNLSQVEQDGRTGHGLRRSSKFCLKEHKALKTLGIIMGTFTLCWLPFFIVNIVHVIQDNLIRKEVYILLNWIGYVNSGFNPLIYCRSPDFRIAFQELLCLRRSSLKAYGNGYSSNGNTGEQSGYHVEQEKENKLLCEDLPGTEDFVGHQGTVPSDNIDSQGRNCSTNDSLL
Regarding `CCCC(=O)N(c1ccc(F)cc1)C1C=CS(=O)(=O)C1` (stereo not given), the Potency result was “inactive”.

Consider `COc1cccc(Oc2cnc(N)nc2-c2ccc(OC)cc2O)c1`, for which the Potency was 23.1 µM (active).

As to `C=CCNC(=S)N/N=C(\C)c1cccnc1`, the Potency entry is “inactive”.

For the compound `O=[N+]([O-])c1cc([N+](=O)[O-])c2cc3ccccc3nc2c1`, the Potency entry was “inactive”.

Regarding `Cc1nc2ccccc2c(=O)n1N`, the Potency result was “inactive”.

Take `NC(=S)NN=C(Cc1ccccc1)Cc1ccccc1`: the Potency is 32.6 µM (active).

Consider `COc1ccc2c(C)nc(Nc3nc(C)cc(C)n3)nc2c1`, for which the Potency result was “inactive”.

For the compound `CCOc1ccc(C(C)=O)cc1COC(=O)c1ccc2c(c1)NC(=O)CS2`, the Potency is 4.61 µM (active).

As for `O=C(CSCC(=O)Nc1cccc([N+](=O)[O-])c1)Nc1ccccc1`, the Potency entry is “inactive”.

Regarding `Oc1ccc(NCc2ccc(OCc3ccccc3)cc2)cc1`, the Potency entry was “inactive”.

Turning to `Clc1ccc(OCc2nc(-c3ccccn3)n[nH]2)cc1`, the Potency result was “inactive”.

As to `O=C(O)C12CC3CC(C1)CC(n1ncc(N4CCN(c5ccccc5)CC4)c(Cl)c1=O)(C3)C2`, the Potency result is “inactive”.

On to `COc1ccc(NC(=O)C(=O)NCC(c2ccco2)N2CCc3ccccc32)cc1` (stereo not given), for which the Potency result was “inactive”.

With `COc1ccc(Nc2cc(Nc3cccc(OC)c3)ncn2)cc1`, the Potency entry is “inactive”.

Take `CCNC(=S)N/N=C/c1cccs1`: the Potency was 5.8 µM (active).

As for `COc1ccc(NC(=S)Nc2cccc(C)n2)cc1`, the Potency result is “inactive”.

For `C#CCn1c(=NC(=O)CSC(C)=O)sc2cc(F)ccc21`, the Potency entry was “inactive”.

Take `COc1ccccc1NS(=O)(=O)c1ccc(NC(=O)Cc2cccs2)cc1`: the Potency is 32.6 µM (active).

With `Cc1ccc(N=C2NC(=O)/C(=C/C=C/c3ccco3)S2)cc1`, the Potency entry is “inactive”.

For `O=[N+]([O-])c1cc(Br)cc(C=Nc2ccc3c(c2)OCO3)c1O`, the Potency entry is “inactive”.

In the case of `COc1ccccc1NS(=O)(=O)c1cc(NC(=O)CNC(=O)c2ccc(C)s2)ccc1Cl`, the Potency entry is “inactive”.

For `C[C@H](C(=O)CC(=O)OC(C)(C)C)[C@H](O)c1ccccc1`, the Potency result was “inactive”.

As for `COc1ccc(C(CNC(=O)c2ccc(C)c(S(=O)(=O)Nc3ccccc3OC)c2)N2CCCC2)cc1` (stereo not given), the Potency entry was “inactive”.

In the case of `Cc1cc(-c2n[nH]c(=S)n2/N=C/C(Cl)=C/c2ccccc2)n[nH]1`, the Potency was 36.6 µM (active).

As for `O=c1c2cn[nH]c2nc(SCc2ccccc2F)n1-c1ccc(Br)cc1`, the Potency entry is “inactive”.

`O=C(N/N=C/c1cn(-c2ccccc2)nc1-c1cc2ccccc2o1)c1cccnc1`: the Potency result was “inactive”.

Regarding `Cc1cccc(NC(=S)N/N=C/c2cccc([N+](=O)[O-])c2)c1`, the Potency result is “inactive”.

Turning to `CCCc1cc(SCC(=O)Nc2c(C)n(C)n(-c3ccccc3)c2=O)n2c(nc3ccccc32)c1C#N`, the Potency result was “inactive”.

`Cc1nn2c(nc1=O)NNC2(C)C(C)(C)C` (stereo not given): the Potency entry was “inactive”.

As to `C[C@H](NC(=O)c1ccccc1)C(=O)Nc1nc(-c2ccccn2)cs1`, the Potency result is “inactive”.

`COc1cccc(NC(=S)N/N=C2\CC(C)(C)Oc3ccc(O)cc32)c1`: the Potency is 25.9 µM (active).

Consider `O=C(NCC1CCCO1)c1ccc(CS(=O)(=O)c2ccc(Br)cc2)o1` (stereo not given), for which the Potency result was “inactive”.

Consider `CCOc1ccc(CC(=O)Nc2ccc(S(=O)(=O)Nc3cc(C)on3)cc2)cc1OCC`, for which the Potency entry was “inactive”.

Consider `O=C(Nc1ccc(Cl)cc1)/C(=C/c1cccc(O)c1)c1nc2ccccc2s1`, for which the Potency result is “inactive”.

Consider `C=C(C)C(=O)OC1(C(F)(F)F)Oc2cc(C)ccc2NC1=O` (stereo not given), for which the Potency entry is “inactive”.

Consider `CCOc1ccc(C(C)=O)cc1COC(=O)CN1C(=O)NC2(CCCC2)C1=O`, for which the Potency result was “inactive”.

Regarding `COc1cnc(-c2ccccn2)nc1Sc1ccccc1Cl`, the Potency entry was “inactive”.

For `COc1ccc(NC(=S)N2CCc3ccccc3C2)cc1`, the Potency result was “inactive”.

In the case of `Cc1ccc(/C(=N/Nc2ncnc3ccccc23)C(=O)O)cc1`, the Potency entry is “inactive”.

As for `Cc1cc(N)n(Cc2cccs2)n1`, the Potency result was “inactive”.

Take `CC(C)N(Cc1cc2ccccc2[nH]c1=O)C(=O)C1CCCCC1`: the Potency entry is “inactive”.

Turning to `CCOC(=O)C1=C(C)N(c2ccc(C)cc2)C(=O)/C1=C\c1ccc(O)c(OC)c1`, the Potency is 18.4 µM (active).

Turning to `CCCCC(=O)N1CCCC(c2nc(-c3cccc(OC)c3)no2)C1` (stereo not given), the Potency entry is “inactive”.

`CNC(=S)N/N=C/C1=CCC2CC1C2(C)C` (stereo not given): the Potency entry is “inactive”.

For `COc1ccc(-c2c(-c3ccccc3)c(C(=O)C(=O)NCCCN(C)C)n3ccc4cc(OC)c(OC)cc4c23)cc1OC`, the Potency entry was “inactive”.

For the compound `C[C@@H](NC(=O)c1coc(=O)c(Br)c1)c1ccccc1`, the Potency entry is “inactive”.

For `N#C/C(=C\c1ccncc1)c1nc2ccccc2o1`, the Potency entry is “inactive”.

As to `CC1CC(C)(C)n2c(O)c(N=NC(N)=S)c3cccc1c32` (stereo not given), the Potency entry is “inactive”.

`COC(=O)c1scc(C)c1S(=O)(=O)Nc1ccc(C)cc1`: the Potency entry is “inactive”.

In the case of `O=C(COc1ccc2ccccc2c1)Nc1ccc(Br)cc1C(=O)O`, the Potency result was “inactive”.

For the compound `CC(NCCc1ccc(O)cc1)C(O)c1ccc(O)cc1` (stereo not given), the Potency is 0.0116 µM (active).

Regarding `S=C(Nc1nc2c(s1)CCCC2)NC1CC1`, the Potency result was “inactive”.

`Cc1cc(/C=N/NC(N)=S)c(C)n1-c1ccc(Cl)cc1`: the Potency entry is “inactive”.

As to `CC1(C)C/C(=N\NC(=S)Nc2ccccc2F)c2cc(O)ccc2O1`, the Potency entry is “inactive”.

`CCC(C(=O)Nc1cc(C)nn1-c1nc(C)cc(C)n1)c1ccccc1` (stereo not given): the Potency is 18.4 µM (active).

For the compound `C=CCn1c(-c2ccccc2)c[nH]c1=S`, the Potency result was “inactive”.

Regarding `N#C/C(=C\c1cccc(O)c1)c1nc2ccccc2o1`, the Potency is 6.51 µM (active).

`O=C1c2ccccc2-c2onc3ccc(Oc4ccccc4)c1c23`: the Potency was 13 µM (active).

In the case of `COc1ccc(OCCCC(=O)Nc2nc(-c3ccccn3)cs2)cc1`, the Potency result was “inactive”.

As to `Cc1nc2ccc(NC(=O)CS(=O)(=O)c3ccc(F)cc3)cc2s1`, the Potency entry is “inactive”.

On to `COc1cc(/C(C)=N/NC(=S)NC(C)C)cc(OC)c1OC`, for which the Potency is 18.4 µM (active).

Turning to `NC(=S)N/N=C/c1ncc(C(F)(F)F)cc1Cl`, the Potency result was “inactive”.

Turning to `CC(C)OC(=O)c1cn(-c2ccccc2)nc1-c1ccco1`, the Potency is 23.1 µM (active).

In the case of `C=CCn1nc([N+](=O)[O-])nc1Sc1cccc2cccnc12`, the Potency entry is “inactive”.

Regarding `CCNc1nc(NCC)nc(N/N=C/c2ccc(N(C)C)cc2)n1`, the Potency result was “inactive”.

In the case of `CCOC(=O)C1=C(C)N(c2ccc(OC)cc2)C(=O)/C1=C\c1ccc(O)c(OCC)c1`, the Potency entry was “inactive”.

`C=CCNC(=S)Nc1cc(C)ccn1`: the Potency result was “inactive”.

On to `CCc1ccc(CNc2ccc(O)cc2)cc1`, for which the Potency entry was “inactive”.

As to `COc1c(-c2ccc(O)c(O)c2)oc2cc(O)cc(O)c2c1=O`, the Potency was 20.6 µM (active).

As to `O=[N+]([O-])c1ccc(Cl)c(C2Nc3cccc4cccc(c34)N2)c1`, the Potency was 0.0046 µM (active).

In the case of `c1ccc(CCNc2nc(-c3ccccn3)cs2)cc1`, the Potency result was “inactive”.

With `Fc1ccccc1/C=N/Nc1ncnc2ccccc12`, the Potency result is “inactive”.

For `CN(C(=O)CSc1ccncc1)C1CCCN(Cc2ccccc2F)C1` (stereo not given), the Potency entry was “inactive”.

Take `O=C(/C=C/c1ccc(F)cc1)NC(=S)N1CCN(Cc2ccccc2)CC1`: the Potency entry is “inactive”.

As for `COc1ccc(/C=N/Nc2nncc3ccccc23)c(OC)c1`, the Potency entry is “inactive”.

For the compound `CCc1cc2c(SCC(=O)Nc3ccc(Cl)cn3)ncnc2s1`, the Potency entry is “inactive”.

As for `CC(C)C(=O)COc1c2occc2cc2ccc(=O)oc12`, the Potency is 13 µM (active).

Turning to `CC(C)c1ccc(NC(=S)Nc2ccc3cn[nH]c3c2)cc1`, the Potency entry was “inactive”.

For `Cc1cc(C)nc(-n2nc(C)cc2NC(=O)CN2CCCC2)n1`, the Potency was 20.6 µM (active).

Consider `Oc1[nH]c2ccc(Br)cc2c1N=NC(=S)NCC1CCCO1` (stereo not given), for which the Potency entry is “inactive”.

On to `Cn1c(O)c(/C=N/NC(=O)c2cc3ccccc3cc2O)c2ccccc21`, for which the Potency result was “inactive”.

With `CC(C)C(=O)N1CCC2(CC1)Oc1ccc(Cl)cc1C(=O)C21CC(c2ccccc2)=NO1` (stereo not given), the Potency result was “inactive”.

For the compound `Fc1ccccc1/C=N/n1cc(-c2ccccc2)[nH]c1=S`, the Potency entry was “inactive”.

In the case of `Cc1ccc2cccc(SCC(=O)NCC#N)c2n1`, the Potency result was “inactive”.

Regarding `O=C(/C=C/c1ccccc1)Oc1cccc2cccnc12`, the Potency result is “inactive”.

Consider `CCOC(=O)c1cnc(-n2nc(C)cc2C)nc1NC`, for which the Potency entry was “inactive”.

In the case of `COc1c(O)cc(O)c2c(=O)cc(-c3ccccc3)oc12`, the Potency entry is “inactive”.

As for `O=C(C[C@H]1C[C@H](C(=O)N2CCCCC2)[C@@]2(CCc3ccccc3)c3[nH]c4cc(-c5ccco5)ccc4c3CCN2C1=O)NCCC1=CCCCC1`, the Potency entry is “inactive”.

On to `NC(=S)n1[nH]c(-c2ccc([N+](=O)[O-])cc2)c(N=Nc2ccc(Cl)cc2)c1=O`, for which the Potency result is “inactive”.

Take `Cc1cc(C(=O)CN2C(=O)NC3(CCCc4ccccc43)C2=O)c(C)n1C` (stereo not given): the Potency result is “inactive”.

As for `COc1ccccc1NC(=O)COC(=O)c1ccc2ccccc2n1`, the Potency result is “inactive”.

Consider `CC(C)Oc1ccc(/C=N/NC(N)=S)cc1`, for which the Potency entry was “inactive”.

With `Cc1ccc(-n2c(SCC(=O)NCc3ccco3)nc3c(sc4ccccc43)c2=O)cc1`, the Potency entry is “inactive”.

As for `COc1cc(/C=N/Nc2ccc(F)cc2F)cc(OC)c1O`, the Potency result is “inactive”.

Turning to `O=C1NC2(C=Cc3c(ccc4ccccc34)O2)Oc2ccccc21` (stereo not given), the Potency result was “inactive”.

With `Cc1ccc(/C=C2/C(=O)N(c3ccccc3)C(=S)N2C)o1`, the Potency result is “inactive”.

For the compound `C/C(=N\NC(=S)NC1CCCCC1)c1cccs1`, the Potency result was “inactive”.

For `O=[N+]([O-])c1ccc(O)c2ncccc12`, the Potency result was “inactive”.

For the compound `Cc1[nH]c2ccccc2c1C(=O)C(C)OC(=O)c1ccc(NC(=O)CC#N)cc1` (stereo not given), the Potency entry was “inactive”.

As to `CCOC(=O)NC(=S)Nc1ccc(C(C)(C)C)cc1`, the Potency entry was “inactive”.

`CC(=O)c1cccc(CN2CCN(CCC(C)C)C(CCO)C2)c1` (stereo not given): the Potency result was “inactive”.

Regarding `S=C(Nc1ccccc1)Nc1nc2ccccc2n1CCOc1ccc(Br)cc1`, the Potency entry was “inactive”.

For the compound `CCCN(CC(=O)Nc1ccc(Cl)cc1Cl)C(=O)/C=C/c1ccco1`, the Potency entry is “inactive”.

Regarding `C/C(=N\NC(=S)NC(C)C)c1ccc(Cl)s1`, the Potency result is “inactive”.

On to `Nc1c(Cl)ncnc1N/N=C/c1ccc2ccccc2n1`, for which the Potency result was “inactive”.

`C=CCn1c(CSc2nc3ccccc3s2)n[nH]c1=S`: the Potency was 25.9 µM (active).

`COC(=O)C1=C(C)N(Cc2ccc(C)cc2)C(=O)/C1=C\c1ccc(O)c(OC)c1`: the Potency entry was “inactive”.

As for `Cc1ccccc1-c1nc2c3ccccc3nc(=S)n2[nH]1`, the Potency result was “inactive”.

Turning to `COc1cc(CNc2ccc(O)cc2)cc(Br)c1OCc1ccccc1`, the Potency is 14.6 µM (active).

On to `COc1cc(C(c2nnnn2C(C)(C)C)N2CCN(C)CC2)cc(OC)c1OC` (stereo not given), for which the Potency result was “inactive”.
